Source: PubChem
Shown is part of a subset that was picked to be rich in hits.
DUSP3 inh – blocks the human dual specificity phosphatase VHR1; P51452; recombinant VHR phosphatase, colorimetric substrate read-out; inhibition, % at 20 µM; 50,000 tested, 0.7% active; AID 1992; in the data active = inhibition above about 60%
Target sequence (P51452 whole entry, looked up): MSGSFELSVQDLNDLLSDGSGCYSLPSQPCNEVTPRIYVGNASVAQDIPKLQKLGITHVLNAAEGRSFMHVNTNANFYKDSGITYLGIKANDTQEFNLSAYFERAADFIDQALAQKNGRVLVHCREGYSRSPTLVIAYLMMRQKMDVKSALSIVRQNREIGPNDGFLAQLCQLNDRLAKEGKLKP
An asterisk follows results filed as active.

SMILES	DUSP3 inh
CC(C)CN1C(=O)/C(=C/C2CC=CCC2)SC1=S (stereo not given)	-12
Cc1ccc(NCC(=O)N/N=C\C=C\c2ccco2)cc1	4
c1ccc(NCc2ccc3c(c2)OCO3)cc1	7
COc1ccc(-c2cc(C(=O)NCCc3ccc(OC)c(OC)c3)c3ccccc3n2)c(OC)c1	-41
O=C1NC(=S)N/C1=C/c1ccc(-c2cc(C(=O)O)ccc2Cl)o1	-5
O=C1CC(c2ccccc2)CC2=C1C(c1c(F)cccc1Cl)Nc1ccccc1N2 (stereo not given)	115*
Cc1ccc(S(=O)(=O)Nc2ccc(S(=O)(=O)N3CCCCC3)cc2)cc1[N+](=O)[O-]	-2
CCc1ccc(NC(=S)NC(=O)/C=C/c2ccccc2)cc1	-29
O=[N+]([O-])c1c(Cl)cc(O)c2c1C1C=CCC1C(c1ccc(Br)cc1)N2 (stereo not given)	-18
O=C(/C=C/c1ccco1)NCc1ccc2c(c1)OCO2	-3
O=S(=O)(c1ccc(C2=CSC3=NCCN23)cc1)N1CCCCC1	-14
CCOc1cccc(/C=C2/SC(=S)NC2=O)c1O	-1
COc1ccc(N2C(=O)NC(=O)/C(=C\c3cc(I)c(OC)c(OC)c3)C2=O)cc1	4
O=C1N/C(=N\N=C\c2ccccc2F)SC1Cc1cccc([N+](=O)[O-])c1 (stereo not given)	-7
Cc1cc2c(nc3s/c(=C/c4ccccc4)c(=O)n32)c(Br)c1C	99*
O=Cc1ccc(Oc2ncnc3ccccc23)cc1	97*
O=C(Nc1ccc(I)cc1Cl)c1ccc(Cl)c(Cl)c1	-18
COC(=O)CN(c1cc(C)ccc1C)S(=O)(=O)c1ccccc1	-11
O=C1C(Cl)=CC(=NS(=O)(=O)c2ccccc2)C=C1Cl	76*
O=C(O)CN1C(=O)/C(=C\c2ccc(-c3ccccc3Cl)o2)SC1=S	83*
C=CCN1C(=O)/C(=C\c2ccc(-c3ccc(C)cc3Br)o2)C(=O)NC1=S	88*
O=C1CC(c2ccccc2)CC2=C1C(c1ccco1)Nc1ccccc1N2 (stereo not given)	7
COc1ccc(C(=O)Nc2ccc(S(=O)(=O)N3CCCC3)cc2)cc1I	14
C=CCNC(=O)CN(c1ccc(Cl)cc1)S(C)(=O)=O	-14
COc1ccc(CCNC(=O)/C(=C/c2ccc(C(C)C)cc2)NC(=O)c2ccccc2)cc1OC	-21
SMILES	DUSP3 inh
CCOc1ccc(NS(=O)(=O)Cc2ccccc2)cc1	0
COc1ccccc1NC(=O)C1=C(C)NC(SCc2ccccc2)=C(C#N)C1c1ccco1 (stereo not given)	4
Cc1c(Cl)cccc1N=C1NC(=O)/C(=C/c2ccc3c(c2)OCO3)S1	24
Cc1cccc(C(=O)Oc2ccc(/C=C3/SC(=S)NC3=O)cc2)c1	17
COc1ccc(C2CC(=O)C3=C(C2)Nc2ccccc2NC3c2cccc(Br)c2)cc1 (stereo not given)	1
CC1=NN(c2ccccc2)C(=O)C1C=C1C(=O)NC(=S)NC1=O (stereo not given)	15
COc1ccc(CN2CCN(S(=O)(=O)c3ccc(C)cc3)CC2)cc1OCc1ccccc1	2
COc1ccc(C2CC(=O)Nc3c2cc(Br)c2ccccc32)c(OC)c1 (stereo not given)	112*
CCOC(=O)C1=C(c2ccccc2)NC(=S)NC1c1ccc(OC)cc1 (stereo not given)	-27
COc1cc(/C=N/NC(=O)CC2(C)OCCO2)cc(Br)c1OCc1cccc2ccccc12	-33
O=C1CC(c2ccccc2)CC2=C1C(c1ccc(-c3ccccc3)cc1)Nc1ccccc1N2 (stereo not given)	4
Cc1ccc(/C=C2\C(=O)NC(=S)N(c3ccc(Br)cc3C)C2=O)o1	82*
CCOC(=O)C1=C(O)/C(=C/c2cc(OC)c(OC)c(OC)c2)SC1=Nc1ccccc1	0
C#CCn1cc(/C=C2\C(=O)NC(=O)N(c3ccc(Cl)cc3)C2=O)c2ccccc21	82*
CC1(C)OC2(NC1=O)C1CC3CC(C1)CC2C3 (stereo not given)	4
O=C(Nc1ccccc1F)C1(c2ccccc2)CC1(Cl)Cl (stereo not given)	5
CCC1=NN2C(=N)/C(=C/c3ccc(OCCOc4cccc(OC)c4)c(OC)c3)C(=O)N=C2S1	-11
O=C(NN1C(=O)C2CCCCC2C1=O)c1ccc(O)cc1 (stereo not given)	-40
CCOC(=O)C1=C(O)/C(=C/c2ccc(O)c(OCC)c2)SC1=Nc1cccc(Cl)c1	-10
CCCC1=NN2C(=N)/C(=C/c3ccc(-c4ccc(Cl)cc4Cl)o3)C(=O)N=C2S1	10
COc1cccc(/C=C2/C(=O)NC(=O)N(c3cc(C)cc(C)c3)C2=O)c1O	-8
N#Cc1c(N)sc2c1CCCCCC2	18
NC(=O)CSc1nc2ccc([N+](=O)[O-])cc2s1	-13
CCSc1nnc(NC(=O)c2c(C)c(-c3ccc(C)cc3)nc3ccccc23)s1	3
